INS-1E GSIS act: GLuc luminescence reporter in INS-1E cells, primary screen for activators of glucose-dependent secretion of insulin. INS-1E GLuc reporter insulin secretion, 2-3 h. activation, % at 16.6 µM. 370,000 tested, 0.61% active;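 active = lowest replicate activation of at least 40%, so every replicate reaches that level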;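 also: 0% = median of neutral control wells and 100% = median of IBMX positive control wells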
Wnt act: activates Wnt/beta-catenin signaling in a reporter cell assay; 300,000 tested, 1.2% active; activation, % at 9.35 µM; activator, plate reader; in the data active = activation above about 30%, passing the limit was not always enough;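 also: 0% = neutral control wells and 100% = positive control wells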
F508del corr: CFTR F508del correction in bronchial cells | CFBE cells, YFP halide quenching; stimulated with forskolin plus potentiator P3; % fluorescence drop versus neutral controls | activity (quench increase), % at 7.58 µM | 350,000 tested, 0.36% active | AID 720511;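 active = mean added fluorescence quench of at least 8% versus neutral control, with both replicates also reaching 8%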;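 also: cells transiently co-express mutant CFTR-F508del with the halide-sensitive YFP; corrector assay measuring rescue of mutant channel to the surface after 24 h compound exposure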
Env fusion inh: inhibitors of HIV Env-mediated cell fusion. HeLa-JRFL Env/CEM21 cell fusion, luciferase. inhibition, % at 12.3 µM. 360,000 tested, 1.1% active;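 active = mean replicate inhibition score of at least 50 and every replicate individually at or above 50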;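 also: 0% = plate neutral controls and 100% = maraviroc near 300 nM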
MITF act: MITF TRPM1 promoter activation in melanoma cells; SK-MEL-5 TRPM1-promoter luciferase, 24 h; % of positive control, neutral wells = 0; activation, % at 12.5 µM; 300,000 tested, 0.75% active;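 active = mean activation of at least 80% with every replicate also reaching 80%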;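 also: 0% = neutral control wells and 100% = parthenolide positive control wells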
Starred values were filed as active, the others as inactive; ? = inconclusive; . = no result given; [ ] = remark or other dose. Rows were chosen to be rich in hits. Some 2.7% of all compounds tested hit in one or more screens of this group.

SMILES | INS-1E GSIS act | Wnt act | F508del corr | Env fusion inh | MITF act
COc1ccc(CO/N=C/c2c(C)[nH]c(=O)[nH]c2=O)cc1 | 44* | . | . | . | 3
Cc1ccc(S(=O)(=O)c2nc(-c3ccccc3Cl)oc2N(C)C)cc1 | -11 | 0 | 0 | 56* | -14
O=C(C[C@H]1CC[C@@H]2[C@H](COC[C@@H](O)CN2Cc2ccc3c(c2)OCO3)O1)Nc1ccccc1 | 1 | . | 0 | . | .
CC(C)NC(=O)Nc1cccc2c1O[C@@H](CN(C)CC1CCCCC1)[C@H](C)CN([C@@H](C)CO)C2=O | -3 | . | 1 | 32[16.7 µM] | .
C(=NN=Cc1c[nH]c2ccccc12)c1c[nH]c2ccccc12 | 8 | 46* | 7 | -51 | .
O=C1CSC(c2ccccn2)N1c1ccccc1 (stereo not drawn) | 16 | 0 | -2 | . | 6
CCOc1ccc(CNC(=S)N/N=C/c2ccc(OC)c(OC)c2)cc1 | -14 | -2 | -4 | -10 | -10
COC(=O)c1ccc(/C=N/N2CCN(Cc3ccc(Cl)cc3)CC2)cc1 | 4 | 51* | 0 | 5 | .
COc1ccc(CCNS(=O)(=O)c2cnc(Cl)c(Br)c2)cc1OC | 20 | -1 | 2 | -10 | -1
FC(F)(F)c1ccncc1-c1nnnn1-c1ccc(Cl)cc1 | 5 | -1 | 0 | -3 | 3
C[C@H](NC(=O)[C@@H]1[C@@H](CO)[C@@H]2Cn3c(cccc3=O)[C@@H]2N1CC1CC1)c1ccccc1 | 6 | . | -1 | . | .
COC(=O)c1ccc(CS(=O)(=O)c2ccc(F)cc2)o1 | 21 | -1 | 9.5* | -2 | -8
Cc1cc(C)cc(OCCn2nnc3ccccc32)c1 | 1 | 4 | 1 | -5 | 88*
O=C(c1ccccc1F)N1CC[C@@H]2[C@@H](CO)Nc3ccc(C#Cc4ccccc4)cc3[C@@H]21 | 11 | . | -1 | . | .
O=c1c2ccc(F)cc2sn1-c1ccccc1 | 128* | -2 | -4 | 35 | .
COc1ccccc1CNC(=O)C[C@@H]1C[C@@H]2c3cc(NC(=O)Nc4ccccc4F)ccc3O[C@@H]2[C@H](CO)O1 | 23 | . | 0 | 19[16.7 µM] | .
CC(C)c1nnc(NC(=O)CCS(=O)(=O)Cc2ccccc2)s1 | 4 | -1 | 0 | 1 | -18
COC(=O)[C@]12C[C@H](CC(=O)NCc3ccc(OC)c(OC)c3)C(=O)N(Cc3ccccc3)C1=C[C@H](C(C)(C)C)O[C@@H]2C | -26 | -5 | -2 | 88* | .
Cc1ccc(C(C)C)c(OCCNCCc2ccccc2)c1 | 137* | -5 | 2 | 23 | -45
Cc1ccc(/C=N/NC(=O)c2ccco2)s1 | . | 45* | . | -49 | 44
Oc1ccc(-c2csc(Nc3ncccn3)n2)cc1 | 31 | -2 | 0 | -57 | 95*
C=CCn1c(SCC(=O)Nc2ccccc2C)nc2sc(C)c(C)c2c1=O | . | . | . | . | 16
COc1ccccc1C1=NC(c2ccc(C)cc2)N=C1C (stereo not drawn) | -4 | 52* | -1 | -252 | 46
O=C(Nc1ccccc1F)N[C@H]1CC[C@@H](CCNC(=O)C2CCCC2)O[C@H]1CO | -9 | . | -1 | 10[16.7 µM] | .
C[C@@H]1CN([C@@H](C)CO)C(=O)c2cc(C3=CCCC3)cnc2O[C@@H]1CN(C)C(=O)CN1CCOCC1 | 17 | . | -3 | 6[16.7 µM] | .
SMILES | INS-1E GSIS act | Wnt act | F508del corr | Env fusion inh | MITF act
COc1ccc(NC(=O)Nc2ccc(Br)cn2)cc1 | 6 | 27 | . | -16 | 87*
CC[C@@]1(C(=O)OC)N[C@H](CN(C)C(=O)Nc2ccc(C)cc2)[C@@H]2C(=O)N(Cc3ccccc3)C(=O)[C@@H]21 | -8 | 0 | 1 | 66* | 33
O=C(NCc1ccco1)Nc1ccc(Br)cc1Cl | -9 | . | . | -90 | 91*
C[C@H](CO)N1C[C@H](C)[C@H](CN(C)S(=O)(=O)c2ccccc2)Oc2ccc(NS(=O)(=O)c3ccc(Cl)cc3)cc2CC1=O | -16 | . | 0 | 56*[16.7 µM] | .
COc1ccc(NC(=O)CSc2nccn2Cc2ccco2)cc1 | 14 | 36* | 0 | -51 | 57
CCCC#Cc1cnc2c(c1)C(=O)N([C@H](C)CO)C[C@H](C)[C@H](CN(C)Cc1ccncc1)O2 | 14 | . | . | 15[16.7 µM] | .
Cc1noc(C)c1S(=O)(=O)Nc1ccc2c(c1)C(=O)N([C@H](C)CO)C[C@H](C)[C@@H](CN(C)S(=O)(=O)c1c(C)noc1C)O2 | 10 | . | . | . | .
O=C(NCCc1ccccc1)c1ccc(Cl)nc1 | . | 39* | . | -50 | 59
Cc1ccc2cc(CCNC(=O)c3ccco3)c(=O)[nH]c2c1 | . | . | . | -84 | 103*
CCNC(=S)N/N=C/c1cc(C)n(-c2ccc(Cl)cc2)c1C | 31 | 1 | -2 | -27 | 86*
CC1=CC(c2ccc(Cl)cc2)n2nc(NC(=O)c3ccccc3)nc2N1 (stereo not drawn) | -1 | . | . | . | 5
O=C(Nc1ccc(-c2ccc(N3CCCCC3)nn2)cc1)c1ccco1 | 8 | 22 | 0 | -20 | 99*
CCn1c2ccccc2c2cc(NC(=O)CSc3nnc(-c4ccc(OC)c(OC)c4)n3N)ccc21 | . | . | . | -26 | .
Cc1ccc(NC(=O)Nc2ccc3c(c2)C(=O)N(C)[C@@H]2CC[C@@H](CC(=O)NCC(F)(F)F)O[C@H]2CO3)cc1 | 1 | . | . | 6[16.7 µM] | .
Cc1cccc(C(=O)NC(=S)NNC(=O)COc2c(C)cccc2C)c1 | 76* | . | . | -25 | -5
NNc1nc(-c2ccccc2)c2cc(Br)ccc2n1 | 49* | 0 | 3 | -6 | -2
C[C@@H]1CCCCO[C@H](CN(C)Cc2ccc(C(=O)Nc3ccccc3N)cc2)[C@@H](C)CN([C@H](C)CO)C(=O)c2cc(N(C)C)ccc2O1 | 6 | . | . | . | .
Cc1cc(NC(=O)COC(=O)c2c(C)nn(-c3ccccc3)c2C)no1 | . | 1 | . | -47 | -12
CN1c2ccc(-c3cccc(F)c3)cc2[C@@H]2[C@@H](CCN2C(=O)c2ccccc2F)[C@H]1CO | 18 | . | 5 | . | .
O=C1CCC(=O)N1CCSC(=S)N1CCOCC1 | 5 | 35* | -1 | -16 | .
CN(Cc1ccccc1)S(=O)(=O)c1ccc(OCC(=O)NCc2ccccn2)cc1 | -6 | -1 | -4 | -1 | 10
COCC(=O)N[C@H]1CC[C@H](CC(=O)NCc2ccccc2OC)O[C@@H]1CO | 11 | . | 4 | -11[16.7 µM] | .
Cc1noc(C)c1NC(=O)N(C)C[C@@H]1OCCCC[C@@H](C)Oc2ccc(NC(=O)Nc3ccccc3)cc2C(=O)N([C@@H](C)CO)C[C@@H]1C | 6 | . | -1 | 11[16.7 µM] | .
CCc1cccc(CC)c1NC(=O)CSc1nnc(C2CC2)n1N | -5 | -2 | -1 | 10 | -2
COc1ccc(-c2cc(=O)c3cc(OC)ccc3[nH]2)cc1 | . | . | . | . | -16
O=C(Nc1ccccc1)N1C[C@H]2[C@@H](c3ccccc31)[C@@H](CO)N2C(=O)c1ccccc1F | -5 | . | 0 | . | .
COc1ccc(C2=Nc3ccccc3N(C(=O)Cc3cc(OC)cc(OC)c3)C2C(=O)NC(C)C)cc1 (stereo not drawn) | -16 | 17 | 0 | -18 | .
CCOc1cc(/C=N/O)cc(Br)c1OCC | . | -5 | . | -399 | -8
CC1CCN(Cc2c(C(=O)N/N=C/c3cc(Br)ccc3O)nnn2-c2nonc2N)CC1 | 1 | -4 | ? | 60* | -63
COc1ccccc1C(=O)Nc1ccc2c(c1)OC[C@H](C)N(C(C)=O)C[C@H](C)[C@H](OC)CN(C)C2=O | 0 | . | -1 | 60*[16.7 µM] | .

High-throughput results (PubChem)
